Among all 5,500 compounds or so, about 2,000 (36%) were called active. Inconclusive results (about 18%) are left out. Cut-off read from the data, not from the text of the source: active = normalized growth mostly below about 0.91 (no sharp cut-off); inconclusive = no clear call, values can overlap the other calls; inactive = mostly above about 0.92. Some of the results follow.
Experiment: chemical genetic growth profiling, strain panel (AID 1159580);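 note: tested at 20 µM; growth read once vehicle control cultures reached saturation at 30 °C; 1 = growth at the plate median or of vehicle wells; lower values mean less growth of the strain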
Conditions: growth OD
[1] = S. cerevisiae deletion strains, locus YAL013W, strain DEP1, stronger effect = lower value
[2] = S. cerevisiae deletion strains, locus YBR229C, strain ROT2, stronger effect = lower value
[3] = S. cerevisiae deletion strains, locus YDL101C, strain DUN1, stronger effect = lower value
[4] = S. cerevisiae deletion strains, locus YDL134C, strain PPH21, stronger effect = lower value
[5] = S. cerevisiae deletion strains, locus YDR150W, strain NUM1, stronger effect = lower value
[6] = S. cerevisiae deletion strains, locus YEL061C, strain CIN8, stronger effect = lower value
[7] = S. cerevisiae deletion strains, locus YGR078C, strain PAC10, stronger effect = lower value
[8] = S. cerevisiae deletion strains, locus YGR229C, strain SMI1, stronger effect = lower value
[9] = S. cerevisiae deletion strains, locus YHR030C, strain SLT2, stronger effect = lower value
[10] = S. cerevisiae deletion strains, locus YHR087W, strain rtc3, stronger effect = lower value
[11] = S. cerevisiae deletion strains, locus YJR043C, strain POL32, stronger effect = lower value
[12] = S. cerevisiae deletion strains, locus YJR075W, strain HOC1, stronger effect = lower value
[13] = S. cerevisiae deletion strains, locus YLR039C, strain RIC1, stronger effect = lower value
[14] = S. cerevisiae deletion strains, locus YLR058C, strain SHM2 (second series), stronger effect = lower value
[15] = S. cerevisiae deletion strains, locus YLR085C, strain ARP6, stronger effect = lower value
[16] = S. cerevisiae deletion strains, locus YLR262C, strain YPT6, stronger effect = lower value
[17] = S. cerevisiae deletion strains, locus YML094W, strain GIM5, stronger effect = lower value
[18] = S. cerevisiae deletion strains, locus YMR219W, strain ESC1, stronger effect = lower value
[19] = S. cerevisiae deletion strains, locus YMR263W, strain SAP30, stronger effect = lower value
[20] = S. cerevisiae deletion strains, locus YNL153C, strain GIM3, stronger effect = lower value
[21] = S. cerevisiae deletion strains, locus YNL298W, strain CLA4 (second series), stronger effect = lower value
[22] = S. cerevisiae deletion strains, locus YNL322C, strain KRE1, stronger effect = lower value
[23] = S. cerevisiae deletion strains, locus YNR030W, strain Alg12, stronger effect = lower value
[24] = S. cerevisiae deletion strains, locus YPL055C, strain LGE1, stronger effect = lower value
[25] = S. cerevisiae deletion strains, locus YPL241C, strain CIN2, stronger effect = lower value
[26] = S. cerevisiae deletion strains, locus YPR135W, strain CTF4, stronger effect = lower value

Measured: normalized growth

CCN1CN=C(SCc2ccc(C)cc2)NC1
inactive: [1] 0.986 | [2] 0.992 | [3] 0.991 | [4] 1 | [5] 0.932 | [6] 0.997 | [7] 0.983 | [8] 1 | [9] 0.915 | [10] 0.968 | [11] 0.976 | [12] 0.986 | [13] 0.977 | [14] 0.977 | [15] 0.997 | [16] 0.974 | [17] 0.998 | [18] 0.994 | [19] 0.974 | S. cerevisiae deletion strains, locus YMR307W, strain GAS1, stronger effect = lower value 1.05 | [20] 0.98 | [21] 0.975 | [22] 0.994 | [23] 0.986 | [24] 0.947 | [25] 0.978 | [26] 0.904

COc1cc(NC(=O)NS(=O)(=O)c2ccc(C)cc2)cc(C(F)(F)F)c1
inactive: [1] 0.991 | [2] 0.995 | S. cerevisiae deletion strains, locus YCL061C, strain MRC1, stronger effect = lower value 0.987 | [3] 0.99 | [4] 1 | [5] 0.91 | [6] 1.02 | [7] 0.995 | [8] 0.996 | [9] 1.1 | [10] 0.994 | [11] 0.998 | [12] 0.965 | [13] 0.925 | [14] 0.999 | [15] 1.05 | [16] 0.907 | [17] 1.01 | [18] 0.997 | [19] 1 | [20] 0.995 | [21] 1.03 | [22] 0.986 | [23] 1.03 | S. cerevisiae deletion strains, locus YOL006C, strain TOP1, stronger effect = lower value 1.06 | [24] 0.966 | [25] 1.11 | [26] 1.02 | S. cerevisiae strains, strain wild type, stronger effect = lower value 1
